Laboratory results reported in the supplement of paper PMC3334620.
The full ranking holds about 33,000 sequences; the median of “E-score (-0.5 to 0.5)” is about -0.013, and the highest 2% start at about 0.3. Only a selection was taken, and the highest values are over-represented in it overall.

Biological target: T1, Msn1 (UniProt P22148)
T1 sequence: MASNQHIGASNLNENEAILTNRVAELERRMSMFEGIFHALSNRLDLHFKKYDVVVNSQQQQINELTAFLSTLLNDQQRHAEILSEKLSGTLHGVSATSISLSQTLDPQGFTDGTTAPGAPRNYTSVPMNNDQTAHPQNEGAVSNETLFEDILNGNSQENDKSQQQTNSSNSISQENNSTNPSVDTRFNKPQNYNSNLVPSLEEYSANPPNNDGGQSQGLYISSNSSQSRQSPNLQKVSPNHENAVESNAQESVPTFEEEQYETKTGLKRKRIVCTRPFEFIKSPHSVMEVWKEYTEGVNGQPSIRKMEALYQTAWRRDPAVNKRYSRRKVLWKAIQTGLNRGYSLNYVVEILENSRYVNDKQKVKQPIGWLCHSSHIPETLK
Experiment: PBM E-score (8-mer binding enrichment) (E-score (-0.5 to 0.5)); higher = stronger / more preferred TF binding
Conditions: protein concentration: 200 nM; construct: GST-full length
Experimental: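 Universal 'all 10-mer' protein binding microarrays (Agilent AMADID 015681) probed with GST-tagged S. cerevisiae TFs (full-length or DBD) made by in vitro transcription/translation (PURExpress), about 100-200 nM. Bound TF was detected with fluorescent anti-GST. Each ungapped 8-mer (which stands for itself and its reverse complement) is scored by the PBM enrichment score (E-score), a modified Wilcoxon-Mann-Whitney statistic from -0.5 to +0.5, computed with the Universal PBM Analysis Suite. Scale: above 0.35 generally sequence-specific binding.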

Sequence	PBM E-score
CGTGCTGC	-0.144
CAACCATC	-0.177
GCGTCTAC	-0.0433
TATGGAGA	0.0848
CGCTATGC	-0.215
ACATAAAG	0.224
CGTATCAA	0.0969
ACAAATCG	0.276
CTTTGTTA	0.215
AAATTCGT	0.256
ACATGTCG	0.311
GGACATAA	0.477
CGAGGACG	0.0859
AGCAAAAT	0.174
GAGGGACA	0.447
AAGTCGGA	0.158
ATGGAGCG	-0.0801
CGGACCTA	0.00062
CGAACATA	0.128
AATAGGAA	0.102
ACGGCCGT	-0.204
CGTGTCTA	0.166
ATTTCGCA	0.201
GGGTGTCA	-0.0869
AAGGCCAA	-0.2

Sequence	PBM E-score
AGATCCTC	-0.125
CTAGGACA	0.489
GCAGGACC	-0.0863
CTGGGGCC	-0.384
CTTATGAC	0.233
GTGTACAA	0.32
TAAGACGA	-0.00272
TGCAGGAA	0.0458
ATGGACGC	0.122
AGAGATTG	-0.0815
CGTAAGGA	-0.0491
CGACAAGA	0.121
CAGGTGAA	0.0265
CACATGCC	0.0209
ACATTAAT	0.155
TAGAGACA	0.377
ACAAACGA	0.331
ATAATGTA	0.139
AGTGCTCA	-0.229
ACCTTCCA	-0.119
AAATGGAA	0.131
CTACCTCC	-0.0369
ATTTGACG	0.15
CGTTGTGC	0.114
TCTTTCCA	-0.0394

Sequence	PBM E-score
ACACGGAA	0.166
AGACAATG	0.295
CAAGTCCC	0.148
ACTATGGG	-0.169
CTGAGCTC	0.0318
GGGAGCGA	-0.219
ACATATCG	0.231
CAGCAAAA	0.0953
ACTGCGGG	-0.124
ATAGACAG	0.202
CACATTTA	0.15
ATATTCCG	0.321
CCTTGTCA	0.0263
TCAAGACA	0.247
GATGGACA	0.443
GAAAAGTC	0.326
GACGTTAC	0.0854
TCGTACAA	0.294
GTATGACA	0.294
CATGGACG	0.137
GTGACACA	0.286
GACAAAAA	0.466
GTCGGATA	0.0474
GTCAGGAC	0.316
ATGTCGTA	0.395

Sequence	PBM E-score
TCTGGACA	0.381
ATACAATC	-0.0273
ATTTCCCG	0.188
GTGTCTCA	0.286
AAGTTGAT	0.016
ACTAAAAA	0.309
ATCCCGTC	-0.0856
ATGACAGG	0.105
GCATGTCA	0.261
ACAGTCAG	0.0633
CTGTCTGA	0.0827
AGACAACC	0.208
ACGGTCAT	0.0534
CCGTGAGG	-0.283
AATTGGAC	0.342
CTGTCCCA	0.281
AGTATCAA	0.217
ATCGACCC	-0.11
AGAAATGG	-0.076
ATATGTAA	0.131
AACGGACA	0.344
ACATAAAA	0.178
CCCGACAC	-0.0956
CGCAATAA	0.212
CACATATC	0.0551

Sequence	PBM E-score
AGCTCCAT	-0.251
ACTTACTG	-0.113
ATTATGTG	0.151
ATGTCCGC	0.44
GAATTGGC	-0.278
AATTTCAG	0.127
GCCTAGTA	-0.087
ACATTTCG	0.241
ACAAAGTC	0.236
ACGACACA	0.172
ACCAGCCG	-0.0866
ACTTCCCT	-0.185
ACAATACT	0.325
CCGTTGTA	0.187
ATGTACCC	0.115
AGTACAAG	0.251
AGGACAAC	0.436
ACATTTTG	0.34
ATTTGTCA	0.46
ATACAGCA	0.103
GCAAATTA	-0.0115
CTTCGGGA	0.15
GAGTAGGA	-0.151
AATTAATA	0.352
GCTCGAAA	-0.00351

Sequence	PBM E-score
CCCTAGCA	-0.119
CCATTGTA	0.193
GATTCTAA	0.0481
ATATGAGA	0.0596
CAGGACAC	0.407
GTTAGACA	0.33
AAAAAGTG	-0.0627
ACTTGTCA	0.369
CTTTGTAA	0.168
CTTGTACA	0.311
CACTTTCC	-0.221
AGACATCT	0.29
ATTTGCCC	0.0584
GGGGACCA	-0.223
ATAGGTTG	-0.0907
GCATATTA	0.0109
ACTGTCGG	-0.0418
ACATTTCA	0.363
CGGTAGTC	-0.00298
AGTGGACA	0.389
GCTGGACA	0.276
AGGGACAG	0.107
ACACCGTG	-0.05
CCACCACA	-0.214
AAATGTTG	-0.0982

Sequence	PBM E-score
ACAATGTC	0.452
GAGACACA	0.272
ACCGCGCC	-0.168
AGCCTTCC	-0.323
CAGGTTGC	0.0156
CGCGCCCG	-0.0907
GGAAGAAC	-0.012
ACGAGGAC	0.324
GAGGGTAA	-0.114
TCGACGAA	0.118
CTGTCACA	0.0788
ACTCCCTC	-0.312
TTCCAAAA	0.192
AACACATG	0.07
CTTCGGTA	-0.0133
AAATTTGG	0.104
CTGTGTCA	0.02
AATGGTCG	-0.0526
ATGCCTGC	-0.145
AAAAGACC	0.00338
GGTTTGCA	-0.172
ATCCGAAG	0.0243
CTCGACAG	-0.14
CGTACGGC	-0.134
AAAACGCC	0.045

Sequence	PBM E-score
AACCATGT	0.0974
AAGGACTA	-0.00885
TTGAGCAA	-0.0524
CGTTTGAC	0.12
TGAGACCA	-0.0631
AACAAGCC	0.0265
TCTGGAAA	-0.0457
CCTAGACA	0.0613
GCCCTTTA	-0.318
ATTGTCCG	0.468
ATCGGACC	0.0183
CAAGGACG	0.148
GAATGACA	0.34
ACCCTGAG	-0.0157
CATAGTAG	0.0607
ACATACAG	0.167
TGGGAGAA	-0.209
GAACATCC	0.162
CTTTGTCA	0.311
GCTCCCAC	-0.135
GAAAGTGC	-0.0805
CTCTTGTA	0.035
CTCTTGCC	-0.0644
GTCATTGA	0.0439
AATGTCCG	0.481

Sequence	PBM E-score
CATTGTCG	0.21
AGGTGTCC	0.263
GTACTAGA	0.308
GCAGACAA	0.341
GCCTTTCC	-0.0629
TAATGTCA	0.259
CACTTCCA	-0.0388
CTCCGGAA	0.0926
AAAGTCCG	0.342
GTGTCTAA	0.192
GCTGAACA	0.00499
GATAGACA	0.331
GACATCTA	0.404
CAGTGTCA	-0.105
CATTGTCA	0.158
ACACAAAA	0.296
AATGTCTA	0.454
AAGTGATA	-0.052
GCGTGTCC	0.431
